From PubChem BioAssay (Tox21) come the findings set out here.

Experiment [1] is described as follows: qHTS assay for small molecule agonists of the p53 signaling pathway (AID 651631; calls by dose curve; further: nearly all actives have a fitted effect of over 15% in size; further: potency means the concentration at half of the fitted maximal effect). The method, boiled down:
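HCT-116 p53RE-bla reporter line, 16 h compound treatment at 37 °C, then fluorescence after 2 h with B/G FRET substrate.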
In general terms: qHTS replaces the single test concentration by a dilution series.

Experiment [2] is described as follows: qHTS assay for small molecules that induce genotoxicity in human embryonic kidney cells expressing luciferase-tagged ATAD5 (AID 651632). Further: nearly all actives have a fitted effect of over 15% in size. Further: potency means the concentration at half of the fitted maximal effect. The method, boiled down:
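ATAD5-luc HEK293T, 2,000 cells/well; cpd or DMSO pin-transferred; 16 hr, 37C/5% CO2; Amplite 30 min RT; luminescence.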

A short description of experiment [3]: qHTS assay for small molecule agonists of the p53 signaling pathway - cell viability (AID 651633; calls by dose curve; further: nearly all actives have a fitted effect of over 30% in size; further: potency means the concentration at half of the fitted maximal effect). In a few lines: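 p53RE-bla cells, seeded at 4,000 per well and rested 5 h at 37 C/5% CO2, received compounds in DMSO for 16 h at 37 C. CellTiter-Glo was then added, and luminescence was read after 30 min at room temperature to gauge cytotoxicity.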
The nature of experiment [4]: qHTS assay for small molecules that induce genotoxicity in human embryonic kidney cells expressing luciferase-tagged ATAD5 - cell viability (AID 651634; calls by dose curve; further: nearly all actives have a fitted effect of over 25% in size; further: potency means the concentration at half of the fitted maximal effect). The method, boiled down:
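Fluorescence from CellTiter-Fluor, reporting protease activity within live cells, served as the viability read-out. HEK293T cells carrying luciferase-tagged ATAD5 had been treated with compound for 15.5 hr at 37C.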

A short description of experiment [5]: qHTS assay for small molecule disruptors of the mitochondrial membrane potential - cell viability (AID 720634; calls by dose curve; further: nearly all actives have a fitted effect of over 20% in size; further: potency means the concentration at half of the fitted maximal effect). The method, boiled down:
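Cells: HepG2, 2,000/well, attached overnight. Compound 1 hr, 37 C/5% CO2. +m-MPI dye, +CellTiter-Glo 30 min RT. Readout: luminescence (ATP).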

A short description of experiment [6]: qHTS assay for small molecule disruptors of the mitochondrial membrane potential (AID 720635). Further: potency means the concentration at half of the fitted maximal effect. The method, boiled down:
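HepG2 cells (2,000/well) attached overnight at 37C, then took compound for 1 hr at 37C, 5% CO2. Mito-MPS dye was added for 30 min; fluorescence was read at 490/535 nm (monomers) and 540/590 nm (aggregates).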

Experiment [7] can be described thus: qHTS assay to test for compound auto fluorescence at 590 nm (red) in HepG2 cells (AID 720674). In a few lines: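 Compound auto-fluorescence is scored relative to Rose Bengal sodium, measured at 540/590 nm in live HepG2 cultures after 1 hr compound contact (37 C, 5% CO2).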
Experiment [8] in a line: qHTS assay to test for compound auto fluorescence at 535 nm (green) in HepG2 cells (AID 720675).
A short description of experiment [9]: qHTS assay to test for compound auto fluorescence at 460 nm (blue) in HEK293 cells (AID 720678). The method, boiled down:
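Blue read-out at excitation 405 nm and emission 460 nm follows overnight compound exposure of HEK293 cells at 37C in 5% CO2. Activity is given as auto fluorescence equivalency to triamterene.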

Experiment [10] is described as follows: qHTS assay to test for compound auto fluorescence at 590 nm (red) in HEK293 cells (AID 720679). In a few lines: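 Red channel, Ex/Em 540/590nm; signal expressed as equivalency to Rose Bengal sodium. HEK293, 2,000 cells/well, 10% dialyzed FBS; 23 nL compound pinned after 4-5 hr attachment; overnight 37C/5% CO2 before reading.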
Experiment [11] in a line: qHTS assay to test for compound auto fluorescence at 535 nm (green) in HEK293 cells (AID 720680).
The nature of experiment [12]: qHTS assay to test for compound auto fluorescence at 460 nm (blue) in HEK293 cell free culture (AID 720681). In a few lines: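 Test compounds were pinned into cell-free culture medium (DMEM with 10% FBS) and fluorescence was read directly at Ex/Em 405/460 nm. Signals were expressed as fluorescence equivalents of triamterene, with DMSO vehicle as control.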
Experiment [13] in a line: qHTS assay to test for compound auto fluorescence at 535 nm (green) in HEK293 cell free culture (AID 720682). The method, boiled down: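 Steps: dispense DMEM/10% FBS into empty wells; pin in compound or DMSO; measure fluorescence at 485/535 nm. Values are fluorescein equivalents.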
Experiment [14] is described as follows: qHTS assay to test for compound auto fluorescence at 590 nm (red) in HEK293 cell free culture (AID 720683). The method, boiled down: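 Tox21 10K library compounds were pinned into cell-free DMEM with 10% FBS and fluorescence was read at excitation 540 nm. Activity is expressed as Rose Bengal sodium equivalency.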
The nature of experiment [15]: qHTS assay to test for compound auto fluorescence at 590 nm (red) in HepG2 cell free culture (AID 720684). The method, boiled down:
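Measured in medium alone (MEM containing 10% FBS) following pintool addition of compound; emission at 590 nm with 540 nm excitation, referenced to Rose Bengal sodium.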

Experiment [16] is described as follows: qHTS assay to test for compound auto fluorescence at 460 nm (blue) in HepG2 cell free culture (AID 720685). The method, boiled down:
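Compound (23 nL) or DMSO pinned into cell-free MEM with 10% FBS; blue fluorescence read at 405/460 nm excitation/emission, expressed as auto-fluorescence equivalency to triamterene.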

The nature of experiment [17]: qHTS assay to test for compound auto fluorescence at 535 nm (green) in HepG2 cell free culture (AID 720686).
A short description of experiment [18]: qHTS assay to test for compound auto fluorescence at 460 nm (blue) in HepG2 cells (AID 720687). In a few lines:
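Cells (2,000/well in MEM with 10% FBS) attached overnight at 37 C, then were exposed to compound or DMSO for 1 hr at 37 C, 5% CO2. Fluorescence read at Ex/Em 405/460 nm, expressed as triamterene-equivalent signal.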

Experiment [19] addresses Glucocorticoid receptor (Homo sapiens) (UniProt P04150). The experiment in a line: qHTS assay to identify small molecule agonists of the glucocorticoid receptor (GR) signaling pathway (AID 720691; active means well fitted activation curve with a large enough effect in the signal ratio in the repeat runs, not every such curve was filed as active; the % refers to the signal ratio). The method, boiled down:
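Fluorescence intensity from LiveBLAzer B/G FRET substrate (2 h, room temperature) reports beta-lactamase expression driven by the glucocorticoid response element in GR-bla HeLa cells after 18 h compound exposure at 37 C.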

Experiment [20] shares this target. Put plainly: qHTS assay to identify small molecule antagonists of the glucocorticoid receptor (GR) signaling pathway (AID 720692; active means well fitted inhibition curve with a large enough effect in the signal ratio in the repeat runs, not every such curve was filed as active; the % refers to the signal ratio; further: potency means the concentration at half of the fitted maximal effect). The method, boiled down: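 HeLa GR-bla cells; cmpd + dex 5 nM final, 18 h 37 C; LiveBLAzer B/G FRET substrate 2 h RT; fluorescence intensity read. Antagonist mode, qHTS.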

Molecules are shown by their SMILES. Several values for one entry are separate records, joined by “and”; a condition that tells them apart may be missing. Identical values can stand only once. Results filed as inconclusive are left out. Activity calls are given as the source filed them. Unless noted, the call rests on the fitted dose curve; in most records, active means well fitted curve in the direction sought with a large enough effect in the repeat runs; inconclusive means weak or mixed curves; inactive means no such curve, though single readings can be large; an effect the other way counts as inactive or inconclusive.

Chain of Glucocorticoid receptor (Homo sapiens) (P04150 whole entry, looked up): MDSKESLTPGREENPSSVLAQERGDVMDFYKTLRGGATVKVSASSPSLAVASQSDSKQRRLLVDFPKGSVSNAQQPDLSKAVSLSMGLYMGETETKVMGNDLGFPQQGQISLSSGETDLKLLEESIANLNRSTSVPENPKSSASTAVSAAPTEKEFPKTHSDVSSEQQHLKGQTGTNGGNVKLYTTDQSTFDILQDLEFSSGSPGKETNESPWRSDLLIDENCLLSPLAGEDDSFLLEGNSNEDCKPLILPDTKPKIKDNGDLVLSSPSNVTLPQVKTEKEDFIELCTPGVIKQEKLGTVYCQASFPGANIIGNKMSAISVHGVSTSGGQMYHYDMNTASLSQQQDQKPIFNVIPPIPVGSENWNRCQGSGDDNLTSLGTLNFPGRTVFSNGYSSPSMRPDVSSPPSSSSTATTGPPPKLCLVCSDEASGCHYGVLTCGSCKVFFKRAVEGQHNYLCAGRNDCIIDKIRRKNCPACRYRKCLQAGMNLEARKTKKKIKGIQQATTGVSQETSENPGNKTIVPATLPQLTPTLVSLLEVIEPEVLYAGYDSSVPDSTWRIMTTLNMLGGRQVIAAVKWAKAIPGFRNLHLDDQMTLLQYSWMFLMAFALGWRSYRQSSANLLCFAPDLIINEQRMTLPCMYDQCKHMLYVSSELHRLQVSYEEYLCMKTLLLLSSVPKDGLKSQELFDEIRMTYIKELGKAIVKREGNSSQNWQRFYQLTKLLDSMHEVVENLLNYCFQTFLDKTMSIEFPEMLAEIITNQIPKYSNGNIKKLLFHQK

As to `N#Cc1c(Cl)c(Cl)c(Cl)c(C#N)c1Cl`, the Potency in experiment [1] was 21.3 µM (active) and 30.6 µM (active); in experiment [2], 424 nM (active) and 864 nM (active); in experiment [3], 6.73 µM (active) and 9.69 µM (active); in [4], 30 µM (active) and 8.63 µM (active); in experiment [5], 19 µM (active) and 21.7 µM (active); in experiment [6], 3.37 µM (active) and 27.3 µM (active). Also, the call in experiment [7], in [8], in [10], in experiment [11], in experiment [13] and in experiment [14] was inactive. The compound was called inactive in [15] and in experiment [17]. Further, the Potency entry in [9], in experiment [12], in experiment [16] and in experiment [18] was “inactive” throughout.
Regarding `O=P(OCCCl)(OCCCl)OCCCl`, the Potency result in experiment [1], in experiment [2], in [3], in experiment [4], in [5] and in experiment [6] was “inactive” each time. The Potency entry in experiment [9], in [12], in experiment [16], in experiment [18] and in [20] was “inactive” in each case. For the same compound, the result in experiment [7], in experiment [8], in experiment [10], in experiment [11], in [13] and in [14] was inactive. Moreover, the compound was called inactive in experiment [15], in experiment [17] and in [19].
As for `CNC(=O)Oc1cccc2c1OC(C)(C)C2`, the Potency entry in experiment [1], in experiment [2], in experiment [3], in [4], in experiment [5] and in [6] was “inactive” each time. For the same compound, the Potency result in [9], in experiment [12], in experiment [16], in experiment [18] and in [20] was “inactive” throughout. Also, the compound was called inactive in experiment [7], in experiment [8], in experiment [10], in experiment [11], in experiment [13] and in experiment [14]. The compound was called inactive in [15] and in experiment [19].
`C[C@]12CC[C@H]3[C@@H](CCC4=CC(=O)CC[C@@H]43)[C@@H]1CC[C@@H]2O`: the Potency result in [1], in experiment [2], in experiment [3], in [4], in [5] and in experiment [6] was “inactive” each time. In addition, the Potency result in experiment [9], in experiment [12], in experiment [16] and in [18] was “inactive” each time. Also, the compound was called inactive in experiment [7], in experiment [8], in [10], in experiment [11], in experiment [13] and in experiment [14]. Besides, the outcome in experiment [15] and in experiment [17] was inactive. The Potency in [20] is 3.01 µM (active) and 4.25 µM (active) and 6.85 µM (active).
As to `CCC/C=N/O`, the Potency result in [1], in experiment [2], in experiment [3], in experiment [4], in experiment [5] and in experiment [6] was “inactive” throughout. The Potency result in [9], in [12], in [16], in experiment [18] and in experiment [20] was “inactive” in each case. The compound was called inactive in experiment [7], in experiment [8], in experiment [10], in experiment [11], in experiment [13] and in experiment [14]. Besides, the compound was called inactive in experiment [15], in experiment [17] and in [19].
For the compound `O=NN(c1ccccc1)c1ccccc1`, the Potency entry in experiment [1], in experiment [2], in experiment [3], in experiment [4], in [5] and in [6] was “inactive” throughout. In addition, the Potency entry in experiment [9], in [12], in experiment [16], in experiment [18] and in [20] was “inactive” each time. Further, the outcome in experiment [7], in experiment [8], in [10], in experiment [11], in [13] and in [14] was inactive. Moreover, the compound was called inactive in experiment [15], in [17] and in experiment [19].
`O=[N+]([O-])c1ccc(Cl)c([N+](=O)[O-])c1`: the Potency in [1] was 55.3 µM (active) and 12.2 µM (active); in experiment [2], 24.7 µM (active); in [3], 22 µM (active) and 54.5 µM (active); in [4], 55.3 µM (active) and 68.6 µM (active); in experiment [5], 22 µM (active) and 21.7 µM (active); in experiment [6], 8.77 µM (active) and 8.63 µM (active). For the same compound, the call in [7], in [8], in experiment [10], in experiment [11], in experiment [13] and in experiment [14] was inactive. Besides, the compound was called inactive in experiment [15] and in experiment [17]. The Potency result in experiment [9], in experiment [12], in [16] and in experiment [18] was “inactive” each time.
